PubChem BioAssay (NCATS)
Records with an inconclusive call do not appear. Entries that show only a call come without a potency. A number with no mark means an inactive call. Calls of active or inactive are those of the source. Unless noted, the call rests on the fitted dose curve; in most records, active means well fitted curve in the direction sought with a large enough effect; inconclusive means small, poorly fitted or top-dose-only effect, or another doubt; inactive means no such curve, though single readings can be large; an effect the other way counts as inactive or inconclusive.

Key:
[1] = qHTS for Inhibitors of Plasmodium falciparum (DD2) proliferation (AID 504314);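 further: parasite DNA measured by SYBR Green fluorescence after red cell lysis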
In short: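 Parasite proliferation measured as SYBR Green signal from Plasmodium DNA, mature erythrocytes lacking DNA. 72 h incubation, 37C; activity scaled between vehicle and 0.29 uM artemisinin, with correction from vehicle-only plates.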

[2] = qHTS for Inhibitors of Plasmodium falciparum (GB4) proliferation (AID 504315); further: nearly all actives have a fitted effect of over 50% in size
In short: (§1)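 Parasite growth measured as SYBR Green DNA fluorescence (ex 485, em 535 nm) after overnight lysis following 72 h culture at 37 °C, 0.3% parasitemia, 2.5% hematocrit. Values normalized against DMSO and 0.29 uM artemisinin controls, with plate-stack correction.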

[3] = qHTS for Inhibitors of Plasmodium falciparum (7G8) proliferation (AID 504316); further: nearly all actives have a fitted effect of over 65% in size; further: potency means the concentration at half of the fitted maximal effect
In short: as §1

[4] = qHTS for Inhibitors of Plasmodium falciparum (CP250) proliferation (AID 504320)
In short: as §1

[5] = target: Atrial natriuretic peptide receptor 1 (Homo sapiens) (UniProt P16066); experiment: Natriuretic polypeptide receptor (hNpr1) antagonism - Pilot CMLD screen (AID 1347052; calls by dose curve;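 further: HEK293 cells with hNpr1 stimulated by hNppA peptide at 0.1 nM; cGMP level read as GloSensor luciferase luminescence after agonist stimulation; series mostly up to about 9.2 µM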)
Chain of Atrial natriuretic peptide receptor 1 (Homo sapiens) (P16066 whole entry, looked up): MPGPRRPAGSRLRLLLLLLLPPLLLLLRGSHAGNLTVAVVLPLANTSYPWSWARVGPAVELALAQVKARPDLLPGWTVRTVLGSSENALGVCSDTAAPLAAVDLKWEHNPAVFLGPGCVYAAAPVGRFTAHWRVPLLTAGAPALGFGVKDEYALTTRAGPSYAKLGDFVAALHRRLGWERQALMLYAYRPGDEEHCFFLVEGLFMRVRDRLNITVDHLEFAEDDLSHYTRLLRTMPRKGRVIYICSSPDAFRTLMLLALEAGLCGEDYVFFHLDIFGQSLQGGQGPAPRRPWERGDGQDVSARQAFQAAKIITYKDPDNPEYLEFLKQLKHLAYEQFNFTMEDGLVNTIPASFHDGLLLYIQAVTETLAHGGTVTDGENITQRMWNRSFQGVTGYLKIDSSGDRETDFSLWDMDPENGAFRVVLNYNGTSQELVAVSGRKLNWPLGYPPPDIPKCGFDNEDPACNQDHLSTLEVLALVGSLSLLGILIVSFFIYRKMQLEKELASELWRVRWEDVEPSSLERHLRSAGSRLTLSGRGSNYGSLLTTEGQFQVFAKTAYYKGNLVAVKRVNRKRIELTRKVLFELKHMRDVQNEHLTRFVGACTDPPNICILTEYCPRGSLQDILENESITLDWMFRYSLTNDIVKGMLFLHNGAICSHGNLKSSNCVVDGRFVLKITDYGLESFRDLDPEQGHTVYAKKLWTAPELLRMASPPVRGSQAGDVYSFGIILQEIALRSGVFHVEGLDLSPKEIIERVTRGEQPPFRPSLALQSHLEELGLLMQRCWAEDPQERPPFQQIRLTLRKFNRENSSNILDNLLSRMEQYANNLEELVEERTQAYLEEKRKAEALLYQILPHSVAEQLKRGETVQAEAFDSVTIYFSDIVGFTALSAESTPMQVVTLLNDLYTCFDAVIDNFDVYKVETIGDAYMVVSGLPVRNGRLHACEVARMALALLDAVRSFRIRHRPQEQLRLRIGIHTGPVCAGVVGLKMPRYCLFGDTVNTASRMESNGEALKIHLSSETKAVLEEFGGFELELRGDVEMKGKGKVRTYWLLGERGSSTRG

For `C=CCC(Nc1ccc(OC)cc1)C(=O)OCC` (stereo not given), which Potency [1] is on record?
The Potency was “inactive”.

And the Potency [2]?
The Potency was “inactive”.

And the Potency [3]?
The Potency was “inactive”.

What about the Potency [4] of the same molecule?
The Potency was “inactive”.

And the Potency [5]?
The Potency was “inactive”.

Which results are given for `CC1(OC(=O)C2CCCC2)C(=O)C=C2C=C(c3ccsc3)N(C(CO)CO)C=C2C1=O` (stereo not given)?
Potency [1]: inactive; Potency [2]: inactive; Potency [3]: inactive; Potency [4]: inactive; Potency [5]: inactive

With `C#CCCCON=C1C[C@@H](O)[C@H](O)[C@H]2[C@@H]3C(=O)N(C4CCCCC4)C(=O)[C@@H]3CC[C@H]12` as the molecule, how does the Potency [1] read?
The Potency was “inactive”.

What about the Potency [2] of the same molecule?
Its Potency is “inactive”.

And the Potency [3]?
The Potency was “inactive”.

What about the Potency [4] of the same molecule?
The Potency was “inactive”.

What about the Potency [5] of the same molecule?
Its Potency is “inactive”.

Which activity, negative = inhibition [1] does the source give for `COc1ccc(-c2nc3c(c4c2C[C@H](c2ccccc2)OC4)CN(C(=O)c2ccco2)CC3)c(C)c1` here?
Its activity, negative = inhibition is -2.96% [at 1.12 µM].

What about the Potency [2] of the same molecule?
Its Potency is “inactive”.

What about the Potency [3] of the same molecule?
The Potency was 1690 nM (active).

And the Potency [4]?
The Potency was “inactive”.

And the Potency [5]?
Its Potency is “inactive”.

With `COC(=O)[C@H]1C[C@@]2(CC=C(C)C)C(=O)[C@@](CC=C(C)C)(C(=O)C(C(=O)c3ccccc3)=C2OC)C1(C)C` as the molecule, how does the Potency [1] read?
Its Potency is “inactive”.

What about the Potency [2] of the same molecule?
Its Potency is “inactive”.

What about the Potency [3] of the same molecule?
The Potency was “inactive”.

What about the Potency [4] of the same molecule?
The Potency was “inactive”.

And the Potency [5]?
The Potency was “inactive”.

With `C#CCNC(=O)[C@H]1C=C(OC)C(=O)C[C@H](c2ccccc2)[C@H]1C` as the molecule, how does the Potency [1] read?
Its Potency is “inactive”.

What about the Potency [2] of the same molecule?
The Potency was “inactive”.

What about the Potency [3] of the same molecule?
The Potency was “inactive”.

What about the Potency [4] of the same molecule?
The Potency was “inactive”.

What about the Potency [5] of the same molecule?
Its Potency is “inactive”.

Which Potency [1] does the source give for `COC(=O)[C@H](COC(C)(C)C)NC(=O)O[C@@H]1C(=O)c2cc(OC)ccc2O[C@H]1c1ccc(OC)c(Br)c1` here?
Its Potency is “inactive”.

What about the Potency [2] of the same molecule?
The Potency was “inactive”.

And the Potency [3]?
Its Potency is “inactive”.

What about the Potency [4] of the same molecule?
Its Potency is “inactive”.

What about the Potency [5] of the same molecule?
The Potency was “inactive”.

For `CC[C@H]1OC(c2ccccc2)[C@H](C)[C@H]2O[C@@H]2[C@@H]1C(=O)OC` (stereo not given in full), which Potency [1] is on record?
The Potency was “inactive”.

What about the Potency [2] of the same molecule?
The Potency was “inactive”.

What about the Potency [3] of the same molecule?
Its Potency is “inactive”.

What about the Potency [4] of the same molecule?
The Potency was “inactive”.

What about the Potency [5] of the same molecule?
Its Potency is “inactive”.

For `COc1ccc(CN2C=C3C(=O)C(C)(OC(=O)C4CCCC4)C(=O)C=C3C=C2c2ccsc2)cc1` (stereo not given), which activity, negative = inhibition [1] is on record?
The activity, negative = inhibition was -5.43% [at 1.12 µM].

And the Potency [2]?
The Potency was “inactive”.

What about the Potency [3] of the same molecule?
Its Potency is “inactive”.

And the Potency [4]?
The Potency was “inactive”.

What about the Potency [5] of the same molecule?
The Potency was “inactive”.

With `COc1ccc(COC(=O)NN=C2C[C@@H](O)[C@@H](O)[C@@H]3[C@H]4C(=O)N(C[C@@H]5CCCO5)C(=O)[C@@H]4CC[C@H]23)cc1` as the molecule, how does the Potency [1] read?
The Potency was “inactive”.

And the Potency [2]?
Its Potency is “inactive”.

What about the Potency [3] of the same molecule?
Its Potency is “inactive”.

And the Potency [4]?
The Potency was “inactive”.

What about the Potency [5] of the same molecule?
Its Potency is “inactive”.

For `COCCN1C(=O)CC[C@@]23C1=NC(C(=O)OC)=C(C(=O)OC)[C@@H]2N(Cc1ccccc1)c1ccccc13`, which Potency [1] is on record?
Its Potency is “inactive”.

What about the Potency [2] of the same molecule?
Its Potency is “inactive”.

What about the Potency [3] of the same molecule?
The Potency was “inactive”.

And the Potency [4]?
Its Potency is “inactive”.

What about the Potency [5] of the same molecule?
The Potency was “inactive”.

For `CCN(CC)CCCN1C=C2C(=O)C(C)(OC(=O)C3CCCC3)C(=O)C=C2C=C1c1ccsc1` (stereo not given), which activity, negative = inhibition [1] is on record?
Its activity, negative = inhibition is -4.1% [at 1.12 µM].

What about the Potency [2] of the same molecule?
The Potency was “inactive”.

What about the Potency [3] of the same molecule?
The Potency was “inactive”.

And the Potency [4]?
Its Potency is “inactive”.

And the Potency [5]?
Its Potency is “inactive”.

Which Potency [1] does the source give for `COC(=O)C1=C(C(=O)OC)[C@@H]2Nc3ccccc3[C@@]23C[C@@H](C(=O)OC)N(C(=O)Nc2ccccc2F)C3=N1` here?
The Potency was “inactive”.

And the Potency [2]?
The Potency was “inactive”.

And the Potency [3]?
The Potency was “inactive”.

And the Potency [4]?
The Potency was “inactive”.

What about the Potency [5] of the same molecule?
Its Potency is “inactive”.
